Drawing on the antibiotic and cytotoxicity screens of Wong et al. (2023), this text covers cytotoxicity call for 58 molecules.

The campaign covered roughly 39,000 compounds. About 3,300 (8.5%) were called active. Many of the other results were omitted from the sample, so actives are more common in it than they were.

The test system of the test is HepG2. Briefly: cytotoxicity call (relative viability < 0.9). The settings on record: 10 µM.
On to `COc1cccc(NC(=O)N[C@H]2C=C[C@@H](CC(=O)N3CCN(C)CC3)O[C@H]2CO)c1`, for which the cytotoxicity call is “inactive”.

`C[C@H]1CN([C@@H](C)CO)C(=O)Cc2cc(NC(=O)Nc3ccc(F)cc3)ccc2O[C@H]1CN(C)Cc1ccc(C(F)(F)F)cc1`: the cytotoxicity call was “active”. As for `C[C@H](CO)N1C[C@H](C)[C@@H](CN(C)S(=O)(=O)c2ccc(F)cc2)Oc2ccc(NC(=O)Cn3cnnn3)cc2C1=O`, the cytotoxicity call is “inactive”. The same measure for `Cn1c(=O)c(=O)n(C)c2cc(S(=O)(=O)N3CCOCC3)ccc21`: “inactive”; for `COC(=O)c1c(C)cc(OC)cc1O`: “inactive”; for `C[C@@H]1CCCCO[C@H](CN(C)Cc2ccccc2)[C@@H](C)CN([C@@H](C)CO)C(=O)c2cc(NC(=O)Cc3ccccc3)ccc2O1`: “active”.

With `CC1(C)S[C@H]2[C@@H](NC(=O)[C@@H](NC(=O)N3CCN(S(C)(=O)=O)C3=O)c3ccccc3)C(=O)N2[C@@H]1C(=O)O`, the cytotoxicity call is “inactive”.

`C[C@@H]1CN([C@@H](C)CO)C(=O)Cc2cc(NC(=O)Nc3ccc(C(F)(F)F)cc3)ccc2O[C@@H]1CN(C)C(=O)Nc1cccc2ccccc12`: the cytotoxicity call was “inactive”. As to `C[C@H](CO)N1C[C@H](C)[C@H](CN(C)S(C)(=O)=O)Oc2c(NS(=O)(=O)c3cn(C)cn3)cccc2C1=O`, the cytotoxicity call was “active”. `CC(C)c1cc(C(C)C)c(CC(=O)NS(=O)(=O)Oc2c(C(C)C)cccc2C(C)C)c(C(C)C)c1`: the cytotoxicity call is “active”. On to `C[C@@H]1ON(c2ccc(I)cc2)[C@H](c2ccc(OC(=O)OC(C)(C)C)cc2)[C@H]1C(=O)N1C(=O)OC[C@H]1Cc1ccccc1`, for which the cytotoxicity call was “inactive”.

Consider `COc1cccc(S(=O)(=O)N[C@H]2CC[C@@H](CC(=O)NC3CCC3)O[C@H]2CO)c1`, for which the cytotoxicity call was “inactive”. The same measure for `C[C@H]1CN([C@@H](C)CO)C(=O)c2cc(NC(=O)Nc3cccc4ccccc34)ccc2O[C@H]1CN(C)C(=O)Nc1ccc(F)cc1`: “inactive”. The same measure for `COc1ccc(S(=O)(=O)Nc2ccc3c(c2)C(=O)N([C@@H](C)CO)C[C@H](C)[C@H](CN(C)CC2CCCCC2)OCCCC[C@@H](C)O3)cc1`: “inactive”; for `O=C(C[C@H]1CC[C@@H]2[C@H](COC[C@@H](O)CN2S(=O)(=O)c2ccccc2F)O1)NCc1ccccc1Cl`: “inactive”; for `C[C@H]1COC(=O)[C@H](Cc2ccc(F)cc2)CC=CC[C@@H](CC(=O)N[C@H](CO)Cc2ccccc2)C(=O)N1`: “inactive”.

Consider `C[C@@H]1CCCCO[C@H](CN(C)Cc2ccncc2)[C@@H](C)CN([C@H](C)CO)C(=O)c2cc(NC(=O)Nc3ccccc3)ccc2O1`, for which the cytotoxicity call is “inactive”.

Turning to `C[C@@H]1CCCCO[C@@H](CN(C)C(=O)CCC(F)(F)F)[C@@H](C)CN([C@@H](C)CO)C(=O)c2cc(NC(=O)Nc3ccc4c(c3)OCO4)ccc2O1`, the cytotoxicity call is “inactive”. For `CCS(=O)(=O)Nc1ccc2c(c1)C(=O)N(C)[C@H]1CC[C@@H](CC(=O)NCc3ccccc3F)O[C@@H]1CO2`, the cytotoxicity call is “inactive”. With `C[C@H](CO)N1C[C@H](C)[C@@H](CN(C)Cc2ccccc2)OCCCC[C@H](C)Oc2ccc(NC(=O)Nc3ccc(F)cc3)cc2C1=O`, the cytotoxicity call was “active”. The same measure for `C[C@H](CO)N1C[C@H](C)[C@H](CN(C)S(C)(=O)=O)Oc2ccc(NC(=O)c3ccncc3)cc2CC1=O`: “inactive”; for `COc1ccc(CN(C)C[C@@H]2Oc3ccc(NC(=O)Nc4ccc(C(F)(F)F)cc4)cc3C(=O)N([C@@H](C)CO)C[C@@H]2C)cc1`: “active”. Turning to `C[C@H]1CN([C@@H](C)CO)C(=O)c2cc(NC(=O)Nc3ccc(F)cc3)ccc2O[C@@H]1CN(C)S(=O)(=O)c1cn(C)cn1`, the cytotoxicity call is “inactive”.

Consider `Cc1ccc(S(=O)(=O)Nc2ccc3c(c2)C(=O)N([C@H](C)CO)C[C@H](C)[C@@H](CN(C)S(=O)(=O)c2ccc(F)cc2)OCCCC[C@H](C)O3)cc1`, for which the cytotoxicity call was “inactive”. In the case of `Cc1ccc(S(=O)(=O)Nc2ccc3c(c2)C(=O)N([C@H](C)CO)C[C@@H](C)[C@H](CN(C)Cc2ccc(C(F)(F)F)cc2)O3)cc1`, the cytotoxicity call is “active”.

Regarding `Cc1noc(C)c1NC(=O)N(C)C[C@@H]1Oc2cc(C#CCN(C)C)ccc2S(=O)(=O)N([C@@H](C)CO)C[C@H]1C`, the cytotoxicity call is “inactive”.

Turning to `CC[C@@H](NC)C(=O)O`, the cytotoxicity call is “inactive”.

Take `O=C(C[C@H]1C=C[C@H](NC(=O)c2ccncc2)[C@H](CO)O1)NCc1ccncn1`: the cytotoxicity call is “inactive”.

For `C[C@H]1CN([C@@H](C)CO)S(=O)(=O)c2ccc(C#Cc3ccccc3)cc2O[C@@H]1CN(C)S(C)(=O)=O`, the cytotoxicity call was “inactive”. For `Cn1nccc1NC(=O)/C=C/C(=O)O`, the cytotoxicity call was “inactive”.

Consider `COc1ccc2c3c([nH]c2c1)[C@H](CO)N(C[C@]13CCN(CC1)Cc1cc(on1)-c1ccccc1)C(=O)Nc1ccc(cc1)F`, for which the cytotoxicity call was “inactive”. To `CCOC(=O)c1cccc(N)c1.CS(=O)(=O)O` belongs “inactive”. The same measure for `C[C@H]1CN([C@@H](C)CO)C(=O)Cc2cc(NC(=O)Nc3cccc4ccccc34)ccc2O[C@@H]1CN(C)C(=O)NC1CCCCC1`: “inactive”; for `C[C@@H]1CN([C@H](C)CO)C(=O)Cc2cc(NS(=O)(=O)c3ccc(Cl)cc3)ccc2O[C@H]1CN(C)Cc1ccc(-c2ccccc2)cc1`: “inactive”. The same measure for `Cc1ccc(S(=O)(=O)N(C)C[C@H]2Oc3c(NS(C)(=O)=O)cccc3C(=O)N([C@@H](C)CO)C[C@@H]2C)cc1`: “inactive”; for `CS(=O)(=O)c1ccc(C(O)C(CO)NC(=O)C(Cl)Cl)cc1` (stereo not given): “inactive”; for `C[C@@H]1CCCCO[C@@H](CN(C)Cc2ccc(C(=O)O)cc2)[C@H](C)CN([C@H](C)CO)C(=O)c2cc(NC(=O)Nc3ccc4c(c3)OCO4)ccc2O1`: “inactive”.

With `C[C@@H]1CN([C@H](C)CO)S(=O)(=O)c2ccc(Br)cc2O[C@H]1CN(C)CC1CCOCC1`, the cytotoxicity call is “inactive”. To `O=C(C[C@H]1CC[C@@H]2[C@H](COC[C@@H](O)CN2C(=O)c2ccncc2)O1)NC1CCC1` belongs “inactive”.

Turning to `CCOC(=O)Cn1cnc2ccccc2c1=O`, the cytotoxicity call is “inactive”. For the molecule `C[C@@H]1[C@@H]([Si](C)(C)F)[C@H](CCO)O[C@@]12C(=O)N(Cc1cccc(N3C(=O)c4cccc5cccc3c45)c1)c1ccccc12`, the cytotoxicity call is “inactive”.

Consider `COc1ccc(CN(C)C[C@@H]2Oc3ccc(NC(=O)Nc4cccc5ccccc45)cc3C(=O)N([C@H](C)CO)C[C@@H]2C)cc1`, for which the cytotoxicity call is “inactive”.

`C[C@@H]1CN([C@H](C)CO)C(=O)c2cc(NC(=O)C3CCCCC3)ccc2O[C@@H](C)CCCCO[C@@H]1CN(C)Cc1ccc2c(c1)OCO2`: the cytotoxicity call is “active”. The same measure for `Cc1ccc(S[C@]2(C(=O)NCC(C)C)CC(=O)N(C3Cc4ccccc4C3)[C@@H]2c2ccc(CO)cc2I)cc1`: “inactive”; for `Cc1cc(C(=O)Nc2cccc3c2O[C@@H](CN(C)C(=O)Nc2ccc4c(c2)OCO4)[C@H](C)CN([C@@H](C)CO)C3=O)n(C)n1`: “inactive”; for `C[C@H](CO)N1C[C@H](C)[C@@H](CN(C)C(=O)Cc2cccnc2)Oc2cc(-c3cncnc3)ccc2S1(=O)=O`: “inactive”. To `C[C@@H]1CCCCO[C@@H](CN(C)C(=O)Nc2ccc(F)cc2)[C@@H](C)CN([C@H](C)CO)C(=O)c2cc(NC(=O)Nc3ccc(F)cc3)ccc2O1` belongs “inactive”. The same measure for `CC[C@@](N)(C(=O)O)c1ccccc1`: “inactive”. Consider `COc1ccc(NC(=O)Nc2ccc3c(c2)CC(=O)N([C@H](C)CO)C[C@H](C)[C@@H](CN(C)Cc2ccc(Cl)c(Cl)c2)O3)cc1`, for which the cytotoxicity call was “inactive”. Take `C[C@H](CO)N1C[C@H](C)[C@H](CN(C)Cc2ccccc2)Oc2ccc(NC(=O)Nc3cccc4ccccc34)cc2CC1=O`: the cytotoxicity call was “active”.

On to `C[C@@H]1CO[C@]2(O[C@H]3C[C@H]4[C@H]5C[C@H](O[C@H]6O[C@@H](C)[C@@H](O)[C@@H](O[C@@H]7O[C@@H](C)[C@H](O)[C@@H](O)[C@H]7O)[C@@H]6O)[C@H]6C[C@@H](O)CC[C@]6(C)[C@@H]5CC[C@]4(C)[C@H]3[C@@H]2C)[C@@H](O)C1`, for which the cytotoxicity call was “inactive”.

With `COc1ccc(CCNC(=O)[C@@]2(Cc3ccccc3I)c3ccccc3C(=O)N(C3CCCCC3)[C@H]2c2ccc(CO)cc2)cc1`, the cytotoxicity call was “inactive”. As to `C[C@H]1CN([C@@H](C)CO)C(=O)c2cc(NC(=O)CCN3CCOCC3)ccc2O[C@H]1CN(C)Cc1ccc(C(=O)O)cc1`, the cytotoxicity call was “inactive”. To `C[C@H](CO)N1C[C@H](C)[C@@H](CN(C)C(=O)c2ccc3c(c2)OCO3)Oc2cc(C#Cc3ccccc3F)ccc2S1(=O)=O` belongs “inactive”.

As for `Cn1cnc(CCNC(=O)C[C@H]2CC[C@@H]3[C@H](COC[C@@H](O)CN3C(=O)Nc3ccc(Cl)cc3)O2)c1`, the cytotoxicity call was “inactive”.

For `C[C@@H]1CN([C@@H](C)CO)C(=O)c2cc(NS(=O)(=O)c3ccc(Cl)cc3)ccc2O[C@@H]1CN(C)Cc1ccc(C(=O)Nc2ccccc2N)cc1`, the cytotoxicity call is “active”.

Turning to `CC(C)NC(=O)N(C)C[C@@H]1Oc2c(NC(=O)C3CCCCC3)cccc2C(=O)N([C@H](C)CO)C[C@H]1C`, the cytotoxicity call was “inactive”. `Nc1nc(=O)c2[nH]c(=O)c(=O)[nH]c2[nH]1`: the cytotoxicity call is “inactive”.
